Results filed as inconclusive are left out. Some structures have more than one record in an assay (separate samples or runs), and their calls can disagree. Active and inactive are the calls of the source. Rule for the calls: active = hit-call score of the fitted dose curve at least 0.9, where 1 is the maximum; inconclusive = response in the unintended direction; inactive = score below 0.9.
target: Estrogen receptor beta (Homo sapiens) (UniProt Q92731); assay: OT_ER_ERbERb_0480: Odyssey Thera (OT) 8-hour HEK293T Protein-Complementation Assay for Estrogen Receptor-beta/-beta Homodimer (AID 2283357)
Sequence (Q92731 whole entry, looked up, the tested form may be a part): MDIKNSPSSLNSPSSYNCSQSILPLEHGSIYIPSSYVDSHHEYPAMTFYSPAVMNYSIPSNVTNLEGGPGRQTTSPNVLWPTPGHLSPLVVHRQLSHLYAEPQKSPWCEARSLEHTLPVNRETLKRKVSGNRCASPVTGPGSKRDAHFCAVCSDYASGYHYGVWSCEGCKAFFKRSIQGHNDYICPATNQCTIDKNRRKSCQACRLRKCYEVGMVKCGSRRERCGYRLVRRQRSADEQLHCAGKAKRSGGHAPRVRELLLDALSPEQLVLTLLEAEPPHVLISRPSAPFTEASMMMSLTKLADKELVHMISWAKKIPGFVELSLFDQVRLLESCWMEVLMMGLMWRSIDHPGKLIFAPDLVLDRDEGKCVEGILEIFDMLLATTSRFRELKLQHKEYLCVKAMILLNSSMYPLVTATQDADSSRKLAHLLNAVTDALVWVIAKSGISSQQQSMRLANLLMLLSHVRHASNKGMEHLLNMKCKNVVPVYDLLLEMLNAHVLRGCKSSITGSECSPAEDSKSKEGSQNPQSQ
Procedure: OT_ER_ERbERb_0480 is a cell-based assay that uses HEK293T, a human kidney cell line, with measurements taken at 8 hours after chemical dosing in a 384-well plate.OT_ER_ERbERb_0480 is one of one assay component(s) measured or calculated from the OT_ER_ERbERb_0480 assay. It is designed to make measurements of protein fragment complementation, a form of binding reporter, as detected with fluorescence intensity signals by Protein-fragment Complementation technology.Data from the assay component OT_ER_ERbERb_0480 was analyzed into 1 assay endpoint. This assay endpoint, OT_ER_ERbERb_0480, was analyzed in the positive analysis fitting direction relative to DMSO as the negative control and baseline of activity. Using a type of binding reporter, measures of receptor for gain-of-signal activity can be used to understand the binding at the pathway-level as they relate to the gene ESR2. Furthermore, this assay endpoint can be referred to as a primary readout, because the performed assay has only produced 1 assay endpoint. To generalize the intended target to other relatable targets, this assay endpoint is annotated to the nuclear receptor intended target family, where the subfamily is steroidal.
Protein-fragment complementation assay, or PCA, is a method for the identification and quantification of protein-protein interactions. In the PCA, the proteins of interest ("bait" and "prey") are each covalently linked to fragments of a third protein (e.g. DHFR, which acts as a "reporter"). Interaction between the bait and the prey proteins brings the fragments of the reporter protein in close proximity to allow them to form a functional reporter protein whose activity can be measured. The OT ER beta / ER beta assay is a homodimer PCA of the ligand binding domain (LBD; amino acids 310-547) of human ER beta stably expressed in HEK293T cells. […] Cells are fixed in 4 percent formaldehyde and stained with Draq5 (BioStatus) to identify cells prior to signal detection. Fluorescent signal in the basal state of the assay is very low and is primarily punctuate and cytoplasmic. Modulation of this assay is quantified as an increase in mean fluorescence intensity in the nucleus (for agonists) or in the nucleus and cytoplasm (antagonists) relative to vehicle controls, and can be quantified on a high content imaging device or a laser scanning cytometer. The latter instrument is favored for this assay because of the rapid mode of data acquisition, the ability to acquire data from the entire cell population in a well (as opposed to a fraction of the well on the high content devices) and the larger dynamic range typically achieved with this instrument. To assess sensitivity of the ER beta/ER beta LBD assay to ligand, cells were treated with the ER agonist 17- beta-estradiol (E2) in 10-point concentration- response format for 8 hours and monitored response on a laser scanning plate cytometer (Acumen eX3; TTP Lab Tech).

Row | Structure (SMILES) | outcome | AC50
1 | CC(C)(C)C(O)/C(=C\c1ccc(Cl)cc1Cl)n1cncn1 (centres undefined) | inactive | 
2 | N#CN | inactive | 
3 | CNC(=O)/C=C(\C)OP(=O)(OC)OC | inactive | 
4 | CCC(C)Nc1c([N+](=O)[O-])cc(C(C)(C)C)cc1[N+](=O)[O-] (centres undefined) | inactive | 
5 | CCCN(CCOc1c(Cl)cc(Cl)cc1Cl)C(=O)n1ccnc1 | inactive | 
6 | CNC(=O)CSP(=S)(OC)OC | inactive | 
7 | COc1nn(CSP(=S)(OC)OC)c(=O)s1 | inactive | 
8 | O=C(Nc1ccccc1)Nc1cnns1 | inactive | 
9 | O=[N+]([O-])c1c(Cl)c(Cl)c(Cl)c(Cl)c1Cl | inactive | 
10 | Clc1ccccc1-c1nnc(-c2ccccc2Cl)nn1 | inactive | 
11 | CCOC1Oc2ccc(OS(C)(=O)=O)cc2C1(C)C (centres undefined) | inactive | 
12 | N#Cc1c(Cl)c(Cl)c(Cl)c(C#N)c1Cl | inactive | 
13 | CNC(=O)Oc1cccc(N=CN(C)C)c1 | inactive | 
14 | ClC1C(Cl)C(Cl)C(Cl)C(Cl)C1Cl (centres undefined) | inactive | 50 µM (active)
15 | CC(C)(C)C(O)C(Oc1ccc(Cl)cc1)n1cncn1 (centres undefined) |  | 67.3 µM (active)
16 | Oc1cc(Cl)ccc1Oc1ccc(Cl)cc1Cl | inactive | 
17 | O=[N+]([O-])/N=C1\NCCN1Cc1ccc(Cl)nc1 | inactive | 

Row | Structure (SMILES) | outcome | AC50
18 | CNC(=O)Oc1ccccc1OC(C)C | inactive | 
19 | O=C(O)C(F)(F)C(F)(F)C(F)(F)C(F)(F)C(F)(F)C(F)(F)C(F)(F)F | inactive | 
20 | COP(=S)(OC)Oc1ccc(SC)c(C)c1 | inactive | 
21 | COP(=S)(OC)Oc1ccc([N+](=O)[O-])cc1 | inactive | 
22 | CCc1ccc(C(=O)NN(C(=O)c2cc(C)cc(C)c2)C(C)(C)C)cc1 | inactive | 
23 | Oc1ccc(Cl)cc1Cc1ccccc1 |  | 12 µM (active)
24 | O=C(O)CCCOc1ccc(Cl)cc1Cl | inactive | 
25 | CN1CSC(=S)N(C)C1 | inactive | 
26 | C[C@H]1[C@H](c2ccc(Cl)cc2)SC(=O)N1C(=O)NC1CCCCC1 | inactive | 
27 | CC1(c2ccc(Oc3ccccc3)cc2)OC(=O)N(Nc2ccccc2)C1=O (centres undefined) | inactive | 
28 | O=C(NC(=O)c1c(F)cccc1F)Nc1ccc(OC(F)(F)C(F)OC(F)(F)F)c(Cl)c1 (centres undefined) | inactive | 
29 | CC(C)N(C(=O)COc1nnc(C(F)(F)F)s1)c1ccc(F)cc1 | inactive | 
30 | OCCOc1ccccc1 | inactive | 
31 | O=C1c2ccccc2C(=O)N1SC(Cl)(Cl)Cl | inactive | 
32 | COP(=O)(OC)OC=C(Cl)Cl | inactive | 
33 | CCC(C)(NC(=O)c1cc(Cl)c(C)c(Cl)c1)C(=O)CCl (centres undefined) | inactive | 

Source: PubChem BioAssay (EPA / NIEHS)
